Measured values from PubChem BioAssay AID1053183 (Broad Institute, 2014).
Measured potencies and affinities stand elsewhere. Activity calls are given as the source filed them.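 How the source made its calls: active means cytotoxic compounds with fitted half-maximal concentration at most double the highest valid dose; inconclusive means flat curve with moderate signal loss, or unreliable fit; inactive means the rest.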

Test: HepG2 cell viability loss – cherry-picked samples, cytotoxicity control, dose response (AID 1053183)
Conditions: CellTiter-Glo ATP luminescence, 72 h; series mostly up to 26 µM

| Compound | outcome |
| --- | --- |
| CNC[C@@H]1Oc2cc(C#Cc3ccccc3OC)ccc2S(=O)(=O)N([C@H](C)CO)C[C@H]1C | inactive |
| COc1ccc2c3c(n(C)c2c1)[C@@H](CO)N(CC1CC1)CC31CN(C(=O)c2ccc3c(c2)OCO3)C1 | inactive |
| CN(C)C(=O)c1cccc(-c2ccc(C3[C@@H]4CN(Cc5ccccc5F)C[C@H]3N4)cc2)c1 (stereo partly drawn) | inactive |
| COc1cccc(-c2cccc(-c3nc(C(=O)Nc4ccc(-c5ccccc5)cc4)cc4c3[C@@H](CCO)N(S(=O)C(C)(C)C)C4)c2)c1 (stereo partly drawn) | inactive |
| CO[C@@H](CN(C)Cc1cc(F)ccc1F)[C@@H](C)CN(C(=O)Nc1ccc(C(F)(F)F)cc1)[C@H](C)CO | inactive |
| C/C=C/c1ccc([C@H]2[C@@H](CO)N3C(=O)CN(Cc4ccc(F)cc4)C[C@@H]23)cc1 | inactive |
| C[C@@H]1CN([C@@H](C)CO)C(=O)Cc2cc(NC(=O)C3CCCCC3)ccc2O[C@@H]1CN(C)Cc1ccc(Cl)c(Cl)c1 | inactive |
| C[C@H](CO)N1C[C@H](C)[C@@H](CN(C)Cc2ccccc2)Oc2c(NC(=O)Cc3cn(C)c4ccccc34)cccc2C1=O | inactive |
